Measured values from the supplement of paper PMC11482750.
± gives the standard deviation of the averaged measurements.

Legend:
Assay in all cases: control-subtracted net OSN firing rate; higher = stronger neuronal activation
Details in all cases: odorant dilution (vol/vol): 1/100
phenethyl acetate = compound: CC(=O)OCCc1ccccc1 [phenethyl acetate]
Summary of the method: (§1)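 Fed female flies 1–5 days old, Scaptomyza species or D. melanogaster wild-type, mutant or at1 empty-neuron lines expressing Or42a homologs, were used for single sensillum recordings from palp or antennal olfactory sensory neurons. Each odorant, at 1:100 vol/vol in mineral oil or dimethyl sulfoxide with 20 μl applied to filter paper, was given as a 1 s pulse into a 16 ml/min filtered air stream. Spike counts over 0.5 s from 0.2 s after onset were background-subtracted, doubled and solvent-corrected, then averaged across replicates.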

fenchone = compound: CC12CCC(C1)C(C)(C)C2=O [fenchone]
Summary of the method: as §1

2-hexanol = compound: CCCCC(C)O [2-hexanol]
Summary of the method: as §1

4-ethylguaiacol = compound: CCc1ccc(O)c(OC)c1 [4-ethylguaiacol]
Summary of the method: as §1

methyl salicylate = compound: COC(=O)c1ccccc1O [methyl salicylate]
Summary of the method: as §1

guaiacol = compound: COc1ccccc1O [guaiacol]
Summary of the method: as §1

phenethyl alcohol = compound: OCCc1ccccc1 [phenethyl alcohol]
Summary of the method: as §1

Row | Target | control-subtracted net OSN firing rate (phenethyl acetate) [spikes/s] | control-subtracted net OSN firing rate (fenchone) [spikes/s] | control-subtracted net OSN firing rate (2-hexanol) [spikes/s] | control-subtracted net OSN firing rate (4-ethylguaiacol) [spikes/s] | control-subtracted net OSN firing rate (methyl salicylate) [spikes/s] | control-subtracted net OSN firing rate (guaiacol) [spikes/s] | control-subtracted net OSN firing rate (phenethyl alcohol) [spikes/s]
1 | S. montana pb1b-like | 5 ± 7.6 | 2.33 ± 18 | -16.3 ± 10 | 109 ± 14 | 7.67 ± 11 | 24.7 ± 14 | -7 ± 20
2 | S. pallida pb2a-like | 5 ± 5.3 | 137 ± 13 | 5.67 ± 6.6 | 5.33 ± 4.8 | 6.33 ± 3.9 | 6.67 ± 4.8 | 9.67 ± 8.8
3 | S. flava pb1b-like | -3.67 ± 9.3 | 2 ± 13 | -26.7 ± 21 | 97 ± 18 | -5.33 ± 20 | 9.67 ± 7.5 | -6 ± 20
4 | S. montana pb2b-like | -2.33 ± 4.8 | -7.33 ± 4.5 | 16.7 ± 14 | 16 ± 12 | 106 ± 35 | 107 ± 49 | 18.3 ± 17
5 | S. montana pb3b-like | -2.67 ± 9.3 | -1 ± 4.7 | 4 ± 7.7 | -3.67 ± 9.5 | 2.33 ± 11 | -1.67 ± 5.4 | -3.67 ± 8.9
6 | Canton-S (D. melanogaster) pb3b | 153 ± 48 | -2.83 ± 8.6 | 1.5 ± 8.7 | 0 ± 8.9 | 0.833 ± 6.5 | -2.5 ± 6.4 | 1.33 ± 8.5
7 | S. pallida pb2b-like | -0.333 ± 8.7 | -3.33 ± 8.8 | 27 ± 9.9 | 24 ± 19 | 72 ± 19 | 75.7 ± 20 | 15 ± 11
8 | S. pallida pb3b-like | -18.7 ± 18 | -17 ± 12 | -5.67 ± 12 | -9.33 ± 13 | 14.7 ± 24 | -12.7 ± 18 | -9.33 ± 19
9 | Canton-S (D. melanogaster) pb1b | -2 ± 8.4 | 1.33 ± 9.9 | -6.67 ± 6.2 | 110 ± 36 | -3.78 ± 12 | 38 ± 29 | 4.67 ± 5.4
10 | Canton-S (D. melanogaster) pb1a | 7.11 ± 7.8 | 0 ± 8.1 | 68.7 ± 32 | 1.78 ± 9.1 | 6.22 ± 13 | 5.33 ± 8.1 | 4 ± 8.7
11 | S. hsui pb1a-like | 13.3 ± 16 | -0.333 ± 6.4 | 96 ± 27 | 13.7 ± 5.3 | 14.7 ± 17 | 16 ± 8.3 | 29.7 ± 22
12 | S. hsui pb2b-like | 3 ± 4.9 | 0.667 ± 7.2 | 20 ± 18 | 1.67 ± 2.9 | 103 ± 43 | 111 ± 23 | 17.3 ± 21
13 | Canton-S (D. melanogaster) pb2a | 0.286 ± 4.5 | 166 ± 26 | 3.43 ± 4.9 | 4.86 ± 4.6 | 3.43 ± 3.4 | 6.86 ± 8.1 | 6.29 ± 5.3
14 | S. hsui pb2a-like | 1 ± 7.1 | 140 ± 16 | 6 ± 8 | 3.33 ± 7.3 | 6.33 ± 3.2 | 8 ± 7.5 | 3.67 ± 9.2
15 | S. montana pb1a-like | 6.33 ± 9.6 | 0 ± 12 | 123 ± 17 | -0.333 ± 2.9 | 5.67 ± 11 | 26.3 ± 13 | 82.7 ± 34
16 | S. hsui pb3b-like | -7 ± 2.1 | -2.67 ± 6.5 | -6.67 ± 6.8 | -5.67 ± 2.9 | 1.33 ± 5.8 | -2.33 ± 4.5 | -2.67 ± 5
17 | S. pallida pb1b-like | -5.67 ± 17 | -4.33 ± 7 | -9 ± 8.8 | 90 ± 36 | 1.33 ± 16 | 8.67 ± 28 | 0.667 ± 14
18 | S. hsui pb1b-like | 1 ± 7 | -3.67 ± 6.1 | -11.7 ± 9.8 | 111 ± 24 | -4.67 ± 8.6 | 78 ± 26 | -11 ± 8.7
19 | S. hsui pb3a-like | -5.67 ± 12 | -7 ± 11 | 145 ± 27 | -3.33 ± 10 | 8 ± 8.1 | -5.33 ± 14 | -0.333 ± 7.4
20 | S. flava pb3b-like | 2.67 ± 5 | 0 ± 5.4 | -1 ± 27 | 14.7 ± 34 | 7.67 ± 26 | 8.33 ± 15 | 2.67 ± 6.8
21 | Canton-S (D. melanogaster) pb2b | -3.43 ± 6.8 | -6.86 ± 10 | -2.57 ± 8.5 | -1.43 ± 7.1 | 10.6 ± 10 | 145 ± 52 | 1.14 ± 10
22 | S. flava pb2b-like | 4.33 ± 11 | -3.67 ± 6.9 | 11.7 ± 17 | 15 ± 14 | 111 ± 28 | 121 ± 31 | 10 ± 17
23 | S. flava pb1a-like | 7.33 ± 6.5 | 1.33 ± 6.5 | 111 ± 28 | -5 ± 7.8 | 6.67 ± 15 | 4 ± 10 | 82.7 ± 46
24 | S. montana pb3a-like | 97 ± 35 | -2.33 ± 6.9 | 5.67 ± 13 | -8.67 ± 17 | 3.33 ± 9.9 | -4.33 ± 12 | -3.33 ± 15
25 | Canton-S (D. melanogaster) pb3a | 0 ± 9.4 | -2.83 ± 8.3 | 15.8 ± 18 | 7.5 ± 8.4 | 6.33 ± 7.3 | 2.33 ± 8.2 | 7.67 ± 9.3
26 | S. pallida pb3a-like | -17.3 ± 8.2 | -13 ± 14 | 94.3 ± 19 | -8 ± 7.3 | 6.33 ± 15 | -11.7 ± 15 | -15.7 ± 12
27 | S. pallida pb1a-like | 26.7 ± 30 | -3.67 ± 8.8 | 88.3 ± 13 | 0.667 ± 8.8 | 15.3 ± 34 | 42 ± 22 | 23 ± 38
28 | S. flava pb2a-like | 3 ± 11 | 213 ± 48 | 5.67 ± 11 | 1.67 ± 6.6 | 3 ± 8.7 | 0 ± 13 | 1.33 ± 4.7
29 | S. montana pb2a-like | 1 ± 6.5 | 177 ± 36 | 5.67 ± 14 | 1.67 ± 7.7 | 6 ± 6.3 | 6 ± 6.6 | 7.67 ± 14
30 | S. flava pb3a-like | 160 ± 17 | -2.67 ± 5.6 | 6 ± 10 | -3.33 ± 9.6 | 5.67 ± 12 | -5.33 ± 6.2 | -3.33 ± 6.8
